Source: paper PMC8384837, “Expanding the binding specificity for RNA recognition by a PUF domain”

Biological target: PUM1 PUF domain R3-SRS (Homo sapiens, UniProt Q14671 828-1176, C935S;Q939S)
Assay: yeast three-hybrid, YBZ-1, SC-Leu-His + 0.5 mM 3-AT, 4 days
Settings: tags: N-Gal4 AD-HA kept; label: inside an RPR1-promoter hybrid RNA with tandem MS2 sites; ssRNA
In short: (§1)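 The interaction score is the log change in variant frequency from input to selection. Scores were computed in log2 with a pseudocount of 1 for absent variants, using Illumina sequencing of PCR-amplified repeat regions. The input came from four days on SC-Leu and the selection from four days on SC-Leu-His + 0.5 mM 3-AT. The cells were strain YBZ-1 (LexA–MS2 coat fusion, HIS3 reporter) co-expressing Pumilio-1 PUF domain libraries and matching RNA elements from a centromeric plasmid.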

Chain of PUM1 PUF domain R3-SRS (Q14671 828-1176 C935S/Q939S): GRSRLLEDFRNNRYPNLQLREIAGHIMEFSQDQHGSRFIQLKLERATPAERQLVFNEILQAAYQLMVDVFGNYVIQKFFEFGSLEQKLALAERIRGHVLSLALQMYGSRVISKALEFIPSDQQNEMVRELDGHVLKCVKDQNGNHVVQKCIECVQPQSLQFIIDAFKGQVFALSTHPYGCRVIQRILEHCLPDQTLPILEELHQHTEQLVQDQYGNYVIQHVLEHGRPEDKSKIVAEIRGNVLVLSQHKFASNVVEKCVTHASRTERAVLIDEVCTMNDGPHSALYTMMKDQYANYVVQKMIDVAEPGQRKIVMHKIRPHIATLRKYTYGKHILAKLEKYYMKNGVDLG

Sequence	binding signal
GGCUAGAACUAGUGGAUCCCCCGGCGCCCGGCGGCUCGAGCCCGGGUAAGUGUAAAUAGUCUGCAUGCCGCCGGGCGCCAUGCCUGCAGGUCGACUCUAGAAAACAUG	4.33 log2 enrichment (interaction score)
GGCUAGAACUAGUGGAUCCCCCGGCGCCCGGCGGCUCGAGCCCGGGUAAGUGUAAUUAGUCUGCAUGCCGCCGGGCGCCAUGCCUGCAGGUCGACUCUAGAAAACAUG	1.65 log2 enrichment (interaction score)
GGCUAGAACUAGUGGAUCCCCCGGCGCCCGGCGGCUCGAGCCCGGGUAAGUGUAAGUAGUCUGCAUGCCGCCGGGCGCCAUGCCUGCAGGUCGACUCUAGAAAACAUG	2.81 log2 enrichment (interaction score)

Biological target: PUM1 PUF domain R2-LWT (Homo sapiens, UniProt Q14671 828-1176, N899L;Y900W;Q903T)
Assay: as above
Settings: tags: N-Gal4 AD-HA kept; label: inside an RPR1-promoter hybrid RNA with tandem MS2 sites; ssRNA
In short: as §1

Chain of PUM1 PUF domain R2-LWT (Q14671 828-1176 N899L/Y900W/Q903T): as the sequence (Q14671 828-1176 C935S/Q939S) above, with N72L, Y73W, Q76T, S108C, S112Q counted along it

Sequence	binding signal
GGCUAGAACUAGUGGAUCCCCCGGCGCCCGGCGGCUCGAGCCCGGGUAAGUGUAAAAAGUCUGCAUGCCGCCGGGCGCCAUGCCUGCAGGUCGACUCUAGAAAACAUG	5.62 log2 enrichment (interaction score)
GGCUAGAACUAGUGGAUCCCCCGGCGCCCGGCGGCUCGAGCCCGGGUAAGUGUAAAGAGUCUGCAUGCCGCCGGGCGCCAUGCCUGCAGGUCGACUCUAGAAAACAUG	2.4 log2 enrichment (interaction score)
GGCUAGAACUAGUGGAUCCCCCGGCGCCCGGCGGCUCGAGCCCGGGUAAGUGUAAAUAGUCUGCAUGCCGCCGGGCGCCAUGCCUGCAGGUCGACUCUAGAAAACAUG	1.6 log2 enrichment (interaction score)

Biological target: PUM1 PUF domain R3-DWR (Homo sapiens, UniProt Q14671 828-1176, C935D;R936W;Q939R)
Assay: as above
Settings: tags: N-Gal4 AD-HA kept; label: inside an RPR1-promoter hybrid RNA with tandem MS2 sites; ssRNA
In short: as §1

Chain of PUM1 PUF domain R3-DWR (Q14671 828-1176 C935D/R936W/Q939R): as the sequence (Q14671 828-1176 C935S/Q939S) above, with S108D, R109W, S112R counted along it

Sequence	binding signal
GGCUAGAACUAGUGGAUCCCCCGGCGCCCGGCGGCUCGAGCCCGGGUAAGUGUAAAUAGUCUGCAUGCCGCCGGGCGCCAUGCCUGCAGGUCGACUCUAGAAAACAUG	0.88 log2 enrichment (interaction score)
GGCUAGAACUAGUGGAUCCCCCGGCGCCCGGCGGCUCGAGCCCGGGUAAGUGUAAUUAGUCUGCAUGCCGCCGGGCGCCAUGCCUGCAGGUCGACUCUAGAAAACAUG	3.53 log2 enrichment (interaction score)
GGCUAGAACUAGUGGAUCCCCCGGCGCCCGGCGGCUCGAGCCCGGGUAAGUGUAAGUAGUCUGCAUGCCGCCGGGCGCCAUGCCUGCAGGUCGACUCUAGAAAACAUG	1.12 log2 enrichment (interaction score)
